Test results from PubChem BioAssay AID1571 (National Center for Advancing Translational Sciences (NCATS), 2009).
Values joined by “and” are separate entries in the source; they are usually repeats but may differ in a detail not shown here. Equal values may be shown once. Inconclusive results are not listed. A number with no mark means an inactive call. Active and inactive are the calls of the source. Calls follow the shape of the dose curve; as a rule, active = well fitted curve in the direction sought with a large enough effect; inconclusive = small, poorly fitted or top-dose-only effect, or effect the other way; inactive = flat fitted curve, though single readings scatter.

Assay: Total Fluorescence Confirmation Counterscreen for Inhibitors of the Interaction of Thyroid Hormone Receptor and Steroid Receptor Coregulator 2, Fluorescein Fluoroprobe
Conditions: TRbeta/SRC2-fluorescein mix, total fluorescence interference; series mostly up to 92.2 µM; total fluorescence change, positive = fluorescent: at the top concentration
Source text: NIH Molecular Libraries Probe Production Network [MLPCN] NIH Chemical Genomics Center [NCGC] MLPCN Grant: DK058080 Assay Provider: R. Kip Guy, St. Jude Children's Research Hospital NCGC Assay Overview: Thyroid receptor (TR) regulates many homeostatic processes including basal metabolism, cardiovascular function, body weight, and lipid trafficking. TR modulators are potential therapeutics for obesity and hyperlipidemias but current thyroid analogs have undesirable side effects, particularly cardiac stimulation. To identify inhibitors that specifically prevent the interaction of TR with the steroid receptor coregulator 2 (SRC2), a fluorescence polarization assay was screened (Arnold et al., 2006). This assay detects interaction of the ligand-binding domain of human TRbeta with a fluorescein labeled SRC2 peptide, corresponding to a 20 amino acid region of the nuclear receptor interaction domain. Total fluorescence (555 nm excitation and 632 nm emission) was measured to identify potential fluorescent and light absorbing compounds. Such compounds may be artifacts that interfere with the fluorescence polarization assay. This assay is a confirmation assay for AID 1479. Arnold, L. A.; Estebanez-Perpina, E.; Togashi, M.; Shelat, A.; Ocasio, C. A.; McReynolds, A. C.; Nguyen, P.; Baxter, J. D.; Fletterick, R. J.; Webb, P.; Guy, R. K. A high-throughput screening method to identify small molecule inhibitors of thyroid hormone receptor coactivator binding. Sci STKE 2006, p 13.
NCGC Assay Protocol Summary: For screening, 5 uL/well 0.6 uM TRbeta and 20 nM SRC2 Fluorescein in protein buffer (20mM Tris hydrochloride, 100mM NaCl, 10% glycerol, 1mM EDTA, 0.01% NP-40, 1mM DTT, 1uM T3 and 5% DMSO) was dispensed into black solid 1536-well plates (Grenier) using a solenoid-based dispenser. Following transfer of 23 nL compound or DMSO vehicle by a pin tool, the plates were centrifuged 15 s at 1000 RPM and incubated 5 hr at ambient temperature. The plates were read by an Envision (Perkin Elmer) to detect fluorescence polarization of SRC2 Fluorescein (480 nm excitation and 535 nm emission). Data were normalized to unbound (all components except TRbeta) and bound SRC2 Fluorescein controls. Total fluorescence (TF) was calculated as follows: TF = S + 2P where S and P are fluorescence readings in the parallel and perpendicular channels, respectively. In this assay, we provide % activity data for each concentration as well as potencies for the active compounds.

| SMILES | total fluorescence change, positive = fluorescent | Potency |
| --- | --- | --- |
| O=C1CCCC(O)=C1N=Nc1cccc(S(=O)(=O)N2CCOCC2)c1 | -8.87% |  |
| CCC(NC(=O)Nc1ccc(O)cc1)(C(F)(F)F)C(F)(F)F | 5.98% |  |
| CC1(C)C(N(O)C(=O)Nc2ccc(Cl)cc2)N(c2ccc(Cl)cc2)C(=O)N1CC(=O)NN (stereo not given) | 17.6% [at 11.6 µM] |  |
| Nc1cc(-c2ccccc2)c[nH]c1=O |  | 39.8 µM [fluorescent] (active) |
| O=C(O)/C=C/C(=O)Nc1ccc(OC(F)(F)F)cc1Br | 17.7% [at 0.0112 µM] |  |
| CCSc1ncc(Cl)c(C(=O)Nc2nc3ccc(OC)cc3s2)n1 | -5.55% [at 184 µM] |  |
| O=C(O)C1C2C=CC(O2)C1C(=O)Nc1ccc(S(=O)(=O)N2CCc3ccccc32)cc1 (stereo not given) | 3.65% [at 11.6 µM] |  |
| CS(=O)(=O)c1ccc(C(=O)OCC(=O)NC(=O)C2CCCCC2)cc1[N+](=O)[O-] | 3.5% [at 0.0112 µM] |  |
| CN1CCc2ccc3c4c2[C@]1(C)Cc1cccc(c1-4)OCO3 |  | 100 µM [fluorescent] (active) |
| CC(NC(=O)Nc1ccc(O)cc1)(C(F)(F)F)C(F)(F)F | 8.06% [at 11.6 µM] |  |
| O=C(O)[C@H]1CN(CCCP(=O)(O)O)CCN1 | 5.7% [at 184 µM] |  |
| Cc1ccccc1Nc1cc2ccccc2c(=O)[nH]1 |  | 25.1 µM [fluorescent] (active) and 44.7 µM [fluorescent] (active) |
| COc1cc(/C=C(\C#N)C(=O)NCC2CCCO2)ccc1OCCC(C)C (stereo not given) | -12.5% |  |
| COc1ccc(C(=O)/C=C/Nc2ccc(S(=O)(=O)Nc3ncccn3)cc2)cc1 | 8.87% [at 0.0112 µM] |  |
| Cc1[nH][nH]c(=O)c1C(c1ccc(-c2ccccc2C(=O)O)o1)c1c(C)[nH][nH]c1=O | 24.3% |  |
| CCOc1ccc(C2=Cc3cc(OC)c(OC)cc3C(=C(Cl)Cl)O2)cc1 | -2.95% |  |
| O=C(NNc1cc(N2CCOCC2)nc(N2CCOCC2)n1)c1ccc([N+](=O)[O-])cc1 | 19.9% [at 11.6 µM] |  |
| CC1=NN(c2ccc(F)cc2)C(=O)C1C(c1cccc(O)c1)c1c(C)[nH]n(-c2ccc(F)cc2)c1=O (stereo not given) | 23.1% |  |
| Cc1cc(C)cc(OCC(=O)NCCc2nc3ccccc3[nH]2)c1 | 1.64% [at 184 µM] |  |
| CCCCOc1ccc(C(=O)CCN2CCOCC2)cc1 | -10.9% |  |

| SMILES | total fluorescence change, positive = fluorescent | Potency |
| --- | --- | --- |
| Cc1cccc(Cn2c(C(=O)OC(C)C)cc3c2ccn3C)c1 | 8.18% [at 5.76 µM] |  |
| Cn1cc[nH]c1=S | 0.589% |  |
| COn1c2c(c3c4nonc4ccc31)CCCC2 | -9.3% |  |
| Cc1ccc(-c2nc(S(=O)(=O)c3ccc(F)cc3)c(SCC(=O)NCC3CCCO3)o2)cc1 (stereo not given) | 21.4% [at 46.3 µM] |  |
| CC1(C)CC(=O)C(N=Nc2cccc(S(=O)(=O)N3CCOCC3)c2)=C(O)C1 | -10.8% |  |
| O=c1[nH]c(Nc2ccccc2)cc2ccccc12 |  | 35.5 µM [fluorescent] (active) |
| Cc1nnc(SCC(=O)Nc2ccc(N(C)C)cc2)[nH]c1=O | -3.74% [at 184 µM] |  |
| CCCCCCN=CC1=C(O)CC(C)(C)CC1=O | -5.99% [at 0.0112 µM] |  |
| Cn1c(-c2ccc(=O)[nH]c2)nc2ccccc21 | 2.71% |  |
| CCN(CC)S(=O)(=O)c1cccc(N=NC2=C(O)CCCC2=O)c1 | 7.56% [at 0.0112 µM] |  |
| COc1cc(C(c2c(C)[nH][nH]c2=O)c2c(C)[nH][nH]c2=O)ccc1OC(=O)c1cccc(C)c1 | 3.7% [at 184 µM] |  |
| CC1=NN(Cc2ccccc2)C(=O)C1 | -15.6% |  |
| O=C(/C=C/c1ccco1)NC(=S)Nc1cc(C(F)(F)F)ccc1N1CCOCC1 | 12.8% |  |
| COc1ccc(CN2C(=O)Cc3c2nc(N)c2c(N)nc(N4CCCCC4)c(C#N)c32)cc1 | 28.9% |  |
| O=C(NNc1cc(N2CCOCC2)nc(N2CCOCC2)n1)c1ccc(Cl)c(Cl)c1 | 20.8% |  |
| COc1cc(NCCCC(C)N)c2ncccc2c1 (stereo not given) | -9.55% [at 11.6 µM] |  |
| Cc1cc2ccccc2n1CCNC(=O)C(C)Oc1ccccc1 (stereo not given) | -0.272% [at 46.3 µM] |  |
| CN(CCO)c1nc(N)c2c(N)nc3c(c2c1C#N)CC(=O)N3C1CCCC1 | 13.6% [at 11.6 µM] |  |
| CCCc1nc2c(=O)n(C)c(=O)nc-2n(C)n1 | 2.84% |  |
| Cc1nc2c3cc(F)ccc3n(Cc3ccccc3F)c2s1 | -1.48% [at 46.3 µM] |  |
